Inconclusive results are not listed. Active and inactive are the calls of the source. Calls follow the shape of the full dose curve.

Chain of Vitamin D3 receptor (Homo sapiens) (P11473 whole entry, looked up): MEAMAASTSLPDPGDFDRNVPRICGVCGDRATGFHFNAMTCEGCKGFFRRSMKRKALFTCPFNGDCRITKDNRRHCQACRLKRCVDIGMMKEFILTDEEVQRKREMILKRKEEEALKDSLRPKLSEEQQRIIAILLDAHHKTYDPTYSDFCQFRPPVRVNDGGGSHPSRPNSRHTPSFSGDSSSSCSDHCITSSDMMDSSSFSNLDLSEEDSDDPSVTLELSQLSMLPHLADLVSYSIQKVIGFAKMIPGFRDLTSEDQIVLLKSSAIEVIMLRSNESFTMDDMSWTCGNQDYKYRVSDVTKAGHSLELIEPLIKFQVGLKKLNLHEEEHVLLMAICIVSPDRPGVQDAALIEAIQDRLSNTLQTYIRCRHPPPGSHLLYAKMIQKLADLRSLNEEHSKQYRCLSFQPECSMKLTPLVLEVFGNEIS

This assay addresses Vitamin D3 receptor (Homo sapiens) (UniProt P11473). As to the kind of experiment: qHTS assay for small molecule agonists of vitamin D receptor signaling (AID 588543). Particulars: HEK293T VDR-UAS-bla, beta-lactamase ratio, 16 h; series mostly up to 76.8 µM. From the text:
NIH Chemical Genomics Center [NCGC]
U.S. Environmental Protection Agency [EPA]
National Institutes of Environmental Health Sciences [NIEHS]
National Toxicology Program [NTP]
The Vitamin D receptor (VDR) is a member of nuclear hormone receptor superfamily and it plays a critical role in calcium homeostasis and bone metabolism. It plays a role in inducing cell differentiation, inhibiting cell growth and in thrombogenicity. So, VDR that mediates these effects represents a pharmacological target in prevention and treatment of hyperproliferative malignancies, such as cancer and psoriasis, cardiovascular, immunological, inflammatory and renal diseases etc.
NCGC Assay Protocol Summary
Using a beta-lactamase reporter-gene under control of Vitamin D receptor (VDR) response element, a cell-based assay [GeneBLAzer (VDR -UAS-bla assay developed by Invitrogen] was used to measure VDR ligands signaling. GeneBLAzer VDR -UAS-bla HEK293T cells were used with assay medium containing 2% charcoal-stripped FBS. The assay was performed in clear bottom black Greiner 1536-well plates. 1-alpha,25-Dihydroxy vitaminD3 was used as a positive control in the screen. Library compounds were measured for their ability to stimulate the reporter gene activity. Compounds were screened in a titration series in 1536-well format. The fluorescence intensity (405 nm excitation, 460/530 nm emission) was measured using an EnVision plate reader. Data was normalized relative to 1-alpha,25-Dihydroxy vitaminD3 control (50 nM, 100%) and DMSO only wells (basal, 0%). Concentration-response titration points for each compound were fitted to the Hill equation yielding concentrations of half-maximal stimulation (EC50) and maximal response (efficacy) values.
qHTS protocol for VDR beta-lactamase assay in agonist mode
[Step] [Parameter] [Value] [Description]
1. Reagent; 6 uL; 2000 cells/well
2. Incubation; 37 C for 5 hrs
4. Controls (1-alpha,25-Dihydroxy vitaminD3); 23 nL,
- Final concentrations of 50 nM and 15 nM in two columns
5. Incubation; 37 C for 16 hrs
6. Detection reagent; 1 uL of CCF4-dye
7. Incubation; RT for 2 hrs
8. Detection; Fluorescence; Envision plate reader
On the technique in general: qHTS replaces the single test concentration by a dilution series.
With `CCC(C)(C)c1ccc(O)cc1`, the result was inactive. Next, `CC(C)NC(C)C`: “inactive”; `CCOC(=O)CC(SP(=S)(OC)OC)C(=O)OCC` (stereo not given): “inactive”. Next, `CC(C)c1cccc(C(C)C)c1O`: “inactive”; `O=C1c2ccccc2C(=O)c2ccccc21`: “inactive”. With `[N-]=[N+]=CC(=O)OC[C@H](N)C(=O)O` the entry was “inactive”; with `Nc1ccc([As](=O)(O)O)cc1`, “inactive”; with `CN1C[C@H](C(=O)N[C@]2(C)O[C@@]3(O)[C@@H]4CCCN4C(=O)[C@H](Cc4ccccc4)N3C2=O)C=C2c3cccc4[nH]cc(c34)C[C@H]21`, “inactive”.

For `COP(=S)(OC)Oc1ccc(SC)c(C)c1`, the result was inactive.

Take `COC(=O)C(c1ccccc1)C1CCCCN1` (stereo not given): the outcome was inactive.

Take `Clc1ccc(C(c2ccc(Cl)cc2)C(Cl)(Cl)Cl)cc1`: the result was inactive. Next, `COc1cc(OC)c(OC)cc1C=O`: “inactive”; `Nc1ccccc1`: “inactive”. Regarding `CCCC(C)(COC(N)=O)COC(N)=O`, the outcome was inactive.

Turning to `Oc1ccc(Cl)cc1`, the result was inactive.

As to `C[C@]12CCC(=O)C=C1CC[C@@H]1[C@@H]2CC[C@@]2(C)[C@H]1CC[C@]2(C)O`, the outcome was inactive. As to `O=P1(N(CCCl)CCCl)NCCCO1` (stereo not given), the outcome was inactive. In the case of `Nc1ccccc1C(=O)O`, the result was inactive. `CC1(C)C(C=C(Cl)Cl)C1C(=O)OC(C#N)c1cccc(Oc2ccccc2)c1` (stereo not given): the result was inactive.

In the case of `O=C(O)CCCc1ccc(N(CCCl)CCCl)cc1`, the outcome was inactive.

For the origin of these results see PubChem BioAssay (NCATS).
